# Assay results: PubChem BioAssay
# Unmarked numbers belong to inactive results. Where a call stands in place of a potency, no number is given. For some assays here: Potency and affinity values are given separately. The source made the active and inactive calls. Unless noted, no rule for the calls is given here.
# How the values were obtained:
# [1] = antimalarial activity against Dd2 strain (AID 2302;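 active = growth inhibition above 50% at the single 2 µM test dose, taken to imply half-maximal potency below 2 µM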); details: P. falciparum Dd2 in RBCs, LDH growth readout, 72 h; at 2 µM; hits give high values
# [2] = human hepatoma cell viability loss – ATP luminescence, cytotoxicity control for P. falciparum antimalarial project, primary screen (AID 2303;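 active = inhibition above 50%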); details: HepG2 viability, 24-48 h, at 10 µM, hits give high values
# [3] = molecular target: L-lactate dehydrogenase (Plasmodium falciparum (isolate CDC / Honduras)) (UniProt Q27743); assay: PfLDH activity inhibition – cell lysate, 3D7 strain, counter-screen for P. falciparum growth inhibition project (AID 2304); details: P. falciparum 3D7 crude extract, LDH APAD/NBT absorbance; at 2 µM; hits give high values
# [4] = inhibition of 3D7 malaria parasite growth – strain 3D7 (AID 2306); details: P. falciparum 3D7 erythrocytic growth, LDH absorbance, 72 h; at 2 µM; hits give high values
# [5] = molecular target: Calcium-dependent protein kinase 1 (Plasmodium falciparum (isolate 3D7)) (UniProt P62344); assay: PfCDPK1 kinase inhibitors, biochemical, TCAMS library (AID 1159585; cut-off not given, nearly all actives have IC50 up to about 0.98 µM;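 also: inhibitors leave more ATP so luminescence rises with inhibition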); details: recombinant PfCDPK1, Kinase-Glo ATP depletion luminescence
# [6] = molecular target: Plasmodium falciparum protein kinase 6 (PK6, PF3D7_1337100) (UniProt Q8IDW1); assay: PfPK6 kinase inhibitors, biochemical, TCAMS library (AID 1159586); details: recombinant PfPK6, Kinase-Glo ATP depletion luminescence
# [7] = molecular target: Protein kinase 7 (PK7), Plasmodium falciparum 3D7 (PF3D7_0213400) (UniProt Q7YTF7); assay: inhibition of Plasmodium PK7 catalytic activity – biochemical, TCAMS antimalarial set, Kinase-Glo luminescence (AID 1159587); details: recombinant PfPK7, Kinase-Glo ATP depletion luminescence
# [8] = molecular target: Calcium-dependent protein kinase 4 (Plasmodium falciparum (isolate 3D7)) (UniProt Q8IBS5); assay: PfCDPK4 kinase inhibitors, biochemical, TCAMS library (AID 1159588; cut-off not given, nearly all actives have IC50 up to about 0.91 µM); details: recombinant PfCDPK4, Kinase-Glo ATP depletion luminescence
# Calcium-dependent protein kinase 4 (Plasmodium falciparum (isolate 3D7)), sequence (Q8IBS5 whole entry, looked up): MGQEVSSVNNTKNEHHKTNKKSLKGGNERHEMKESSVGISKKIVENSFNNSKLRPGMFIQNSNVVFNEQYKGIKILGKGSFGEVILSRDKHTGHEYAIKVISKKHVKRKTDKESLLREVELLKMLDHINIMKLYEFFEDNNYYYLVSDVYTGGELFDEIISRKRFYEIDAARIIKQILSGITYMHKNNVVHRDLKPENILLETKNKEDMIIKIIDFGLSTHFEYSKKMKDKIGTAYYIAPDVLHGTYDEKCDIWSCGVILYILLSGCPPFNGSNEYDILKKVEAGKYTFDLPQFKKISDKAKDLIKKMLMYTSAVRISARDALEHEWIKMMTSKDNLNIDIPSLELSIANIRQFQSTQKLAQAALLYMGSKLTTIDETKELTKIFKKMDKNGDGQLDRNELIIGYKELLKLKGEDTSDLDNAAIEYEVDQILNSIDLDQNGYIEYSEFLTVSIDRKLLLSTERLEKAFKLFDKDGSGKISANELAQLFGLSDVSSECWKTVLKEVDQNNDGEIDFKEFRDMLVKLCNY
# Plasmodium falciparum protein kinase 6 (PK6, PF3D7_1337100), sequence (Q8IDW1 1-305): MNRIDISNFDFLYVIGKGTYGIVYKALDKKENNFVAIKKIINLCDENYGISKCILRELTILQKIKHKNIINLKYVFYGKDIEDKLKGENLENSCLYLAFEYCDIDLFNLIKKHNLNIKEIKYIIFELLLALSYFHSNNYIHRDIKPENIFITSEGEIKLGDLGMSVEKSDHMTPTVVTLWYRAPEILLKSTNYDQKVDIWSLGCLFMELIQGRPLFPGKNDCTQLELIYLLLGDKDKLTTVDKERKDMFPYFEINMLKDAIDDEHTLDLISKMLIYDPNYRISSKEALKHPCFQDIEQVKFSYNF
# Calcium-dependent protein kinase 1 (Plasmodium falciparum (isolate 3D7)), sequence (P62344 whole entry, looked up): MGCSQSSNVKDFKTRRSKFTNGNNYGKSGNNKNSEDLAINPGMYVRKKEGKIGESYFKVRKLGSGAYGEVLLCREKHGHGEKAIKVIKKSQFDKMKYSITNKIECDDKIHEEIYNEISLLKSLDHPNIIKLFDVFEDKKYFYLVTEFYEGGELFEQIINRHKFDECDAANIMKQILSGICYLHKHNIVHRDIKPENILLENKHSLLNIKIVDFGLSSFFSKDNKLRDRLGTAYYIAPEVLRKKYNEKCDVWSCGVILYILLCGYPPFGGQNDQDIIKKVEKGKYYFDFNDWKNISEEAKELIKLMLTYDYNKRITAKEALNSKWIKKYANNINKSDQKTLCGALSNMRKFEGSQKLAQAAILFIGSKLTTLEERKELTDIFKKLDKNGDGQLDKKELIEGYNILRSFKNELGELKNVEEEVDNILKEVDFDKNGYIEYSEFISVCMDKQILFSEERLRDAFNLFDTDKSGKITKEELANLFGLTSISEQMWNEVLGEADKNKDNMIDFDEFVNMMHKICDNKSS
# Protein kinase 7 (PK7), Plasmodium falciparum 3D7 (PF3D7_0213400), sequence (Q7YTF7 1-343): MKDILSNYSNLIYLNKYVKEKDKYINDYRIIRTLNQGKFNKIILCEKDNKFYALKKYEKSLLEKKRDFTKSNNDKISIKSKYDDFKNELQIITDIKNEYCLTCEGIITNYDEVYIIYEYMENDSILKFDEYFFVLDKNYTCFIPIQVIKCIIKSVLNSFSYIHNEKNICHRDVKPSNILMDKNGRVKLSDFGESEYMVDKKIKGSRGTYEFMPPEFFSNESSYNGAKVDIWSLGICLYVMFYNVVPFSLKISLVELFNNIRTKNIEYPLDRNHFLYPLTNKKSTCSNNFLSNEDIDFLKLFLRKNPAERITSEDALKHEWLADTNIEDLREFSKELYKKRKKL
# L-lactate dehydrogenase (Plasmodium falciparum (isolate CDC / Honduras)), sequence (Q27743 whole entry, looked up): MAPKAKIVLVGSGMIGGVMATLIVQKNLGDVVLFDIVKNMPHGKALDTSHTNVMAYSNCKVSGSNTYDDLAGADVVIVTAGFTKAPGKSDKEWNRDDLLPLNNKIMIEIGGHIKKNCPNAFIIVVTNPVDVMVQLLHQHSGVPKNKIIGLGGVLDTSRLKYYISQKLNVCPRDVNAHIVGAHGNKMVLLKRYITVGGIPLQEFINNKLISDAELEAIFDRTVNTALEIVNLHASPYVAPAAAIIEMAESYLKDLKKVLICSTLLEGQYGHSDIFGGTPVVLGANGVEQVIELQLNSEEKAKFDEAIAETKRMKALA
Structure (SMILES),growth inhibition [1],inhibition [2],inhibition [3] [%],growth inhibition [4],outcome [5],outcome [6],outcome [7],outcome [8]
O=C(Nc1ccc2c(c1)CCN2C1CCN(Cc2ccc(O)cc2)C1)c1ccco1 (stereo not given),63% (active),0%,-2,97% (active),inactive,inactive,inactive,inactive
COc1ccc(Cn2ccc3c4c(N)nc(N)nc4ccc32)cc1,93% (active),90% (active),7,101% (active),inactive,inactive,inactive,inactive
O=C(NCC(CCN1CCC(c2c[nH]c3ccccc23)CC1)c1ccccc1)Nc1ccc(Cl)c(Cl)c1 (stereo not given),53% (active),46%,5,101% (active),inactive,inactive,inactive,inactive
COc1ccc(CCNc2ccnc3cc(Cl)ccc23)cc1OC,92% (active),4%,-7,101% (active),inactive,inactive,inactive,inactive
CNC(=O)c1[nH]c(-c2ccccc2)nc1NC(C)=O,-2%,-3%,-2,100% (active),inactive,inactive,inactive,inactive
CSc1cccc(Nc2nc3ccc(S(=O)(=O)NCC(C)C)cc3n2C(C)C(C)C)c1 (stereo not given),91% (active),3%,-2,93% (active),inactive,inactive,inactive,inactive
O=C(Nc1ccc(Cl)cc1)Nc1cccc(CCNCc2ccccc2)c1,12%,16%,6,101% (active),inactive,inactive,inactive,inactive
COCCCNC(=O)c1ccc(O)c(-c2cc(Cl)cc(Cl)c2)c1,34%,22%,-7,94% (active),inactive,inactive,inactive,inactive
Cc1cc(C)cc(OCC(O)CN(Cc2cc(Cl)cc(Cl)c2)C(=O)Nc2ccccc2Cl)c1 (stereo not given),37%,-1%,2,93% (active),inactive,inactive,inactive,inactive
CC1(C)N=C(N)N=C(N)N1OCCCOc1cccc(C(=O)O)c1,96% (active),73% (active),-6,94% (active),inactive,inactive,inactive,inactive
COc1ccc(CN2CCC(CNCCc3ccccc3Cl)CC2)cc1,17%,36%,-9,87% (active),inactive,inactive,inactive,inactive
C=CCOc1cccc2c1CCN(CCN1CCC(NC(=O)c3ccc(-c4ccc(Cl)cc4)cc3)CC1)C2,22%,35%,-2,93% (active),inactive,inactive,inactive,inactive
CCc1ccc(O)c(-c2cc(C(=O)Nc3cccnc3)[nH]n2)c1,99% (active),-4%,-7,98% (active),inactive,inactive,inactive,inactive
COc1ccc(-c2cc(C(=O)N[C@@H](CC3CCCCC3)C(=O)NCCN3CCCC3)ccc2O)cc1,12%,12%,2,90% (active),inactive,inactive,inactive,inactive
COc1ccccc1C(=O)Nc1ccc(Nc2nc(C)cc(N3CCOCC3)n2)cc1,22%,28%,-3,98% (active),inactive,inactive,inactive,inactive
Clc1ccc2c(N3CCN(CCN4CCN(c5ccnc6cc(Cl)ccc56)CC4)CC3)ccnc2c1,100% (active),10%,1,99% (active),inactive,inactive,inactive,inactive
CCCC(C)N(Cc1ccc(C(C)(C)C)cc1)C(=O)c1cccc(OC)c1 (stereo not given),89% (active),9%,1,100% (active),inactive,inactive,inactive,inactive
N#Cc1cncc(-c2nc3c(N4CCC(N5CCCC5)CC4)cccc3n2CCNCc2ccccc2)c1,58% (active),3%,-2,100% (active),inactive,inactive,inactive,inactive
CN1CCN(CCCN(Cc2csc(-c3ccc(CNCc4ccccc4)cc3)n2)S(=O)(=O)c2ccccc2Cl)CC1,81% (active),13%,-5,93% (active),inactive,inactive,inactive,inactive
CN1CCC(N(Cc2ccc(-c3ccc(C(F)(F)F)cc3)nc2)C(=O)Cn2c(CCc3cccc(F)c3F)cc(=O)c3ccccc32)CC1,85% (active),60% (active),3,91% (active),inactive,inactive,inactive,inactive

Structure (SMILES),growth inhibition [1],inhibition [2],inhibition [3] [%],growth inhibition [4],outcome [5],outcome [6],outcome [7],outcome [8]
COCCOc1ccc(Nc2nccc(-c3c(-c4cccc(NC(=O)c5c(F)cccc5F)c4)nn4ccccc34)n2)cc1F,60% (active),62% (active),1,90% (active),inactive,inactive,inactive,inactive
CCCCNC[C@@H](O)[C@H](Cc1ccccc1)NC(=O)c1cc(NCC)cc(N2CCCCS2(=O)=O)c1,98% (active),11%,2,99% (active),inactive,inactive,inactive,inactive
CNCCNC(=O)C1Cc2c([nH]c3c(C)cccc23)C(c2ccc(Cl)c(Cl)c2)N1 (stereo not given),60% (active),13%,-5,102% (active),inactive,inactive,inactive,inactive
Cc1ccc(Nc2ccnc(Nc3ccc(F)c(Cl)c3)n2)cc1O,52% (active),9%,-4,101% (active),inactive,inactive,inactive,inactive
CCCCn1c(Sc2ccc(C#N)c([N+](=O)[O-])c2)nnc1-c1cccc(Cl)c1,87% (active),30%,2,96% (active),inactive,inactive,inactive,inactive
COc1cc(F)c2ncc(F)c(CCN3C[C@H](CNCc4ccc5c(n4)NC(=O)CS5)[C@H](O)C3)c2c1,47%,10%,2,91% (active),inactive,inactive,inactive,inactive
COc1ccc(Nc2nccc(N3CCC(NC(=O)c4cc5ccccc5s4)C3)n2)cc1 (stereo not given),86% (active),1%,4,99% (active),inactive,inactive,inactive,inactive
CS(=O)(=O)c1ccc(CCNCc2ccc(-c3ccc(CNC4CCN(Cc5ccccc5)CC4)cc3)nc2)cc1,100% (active),32%,3,101% (active),inactive,inactive,inactive,inactive
COc1ccc(-c2cc(C(=O)N3CCc4ccccc43)c3ccccc3n2)cc1OC,48%,5%,3,85% (active),inactive,inactive,inactive,inactive
Cc1cccc(C(=O)Nc2ccnc(N(C)CCCN(C)Cc3cccc(O)c3)c2)c1,71% (active),27%,-3,94% (active),inactive,inactive,inactive,inactive
O=C(Nc1cccc(-c2nn3ccccc3c2-c2ccnc(Nc3cccc(N4CCCC4=O)c3)n2)c1)c1cc(F)ccc1F,51% (active),59% (active),3,99% (active),inactive,inactive,inactive,inactive
CCN1CCC(N(Cc2ccc(-c3ccc(C(F)(F)F)cc3)cc2)C(=O)CCCCn2c(CCc3cccc(F)c3F)nc(=O)c3ccccc32)CC1,77% (active),54% (active),4,90% (active),inactive,inactive,inactive,inactive
COc1cc(NC(=O)c2sc(-c3ccc(Cl)cc3)cc2NC(=O)c2cccnc2)ccc1OCCN1CCCC1,77% (active),38%,-1,94% (active),inactive,inactive,inactive,inactive
COc1ccccc1CN1CCC(NC(=O)c2ccc(-c3ccc(N(C)C)cc3)s2)CC1,38%,29%,-2,90% (active),inactive,inactive,inactive,inactive
COc1ccc(-c2nc(NC(=O)CS(=O)(=O)c3ccc(C)cc3)sc2C)cc1,94% (active),56% (active),2,101% (active),inactive,inactive,inactive,inactive
O=C(Nc1ccc(-c2ccccc2)s1)N[C@H]1CCN(Cc2ccc(OCCCN3CCCCC3)cc2)C1,40%,5%,-6,102% (active),inactive,inactive,inactive,inactive
COc1cccc(-c2csc(C(=O)NCC3CCN(Cc4ccc(C(C)(C)C)cc4)C3)c2)c1 (stereo not given),10%,30%,-2,95% (active),inactive,inactive,inactive,inactive
O=C(Nc1ccc(C(=O)OC[C@@H]2CCCN3CCCC[C@H]23)cc1)c1ccc([N+](=O)[O-])cc1,25%,5%,2,95% (active),inactive,inactive,inactive,inactive
Cc1cc(Nc2cccc(Cl)c2)nc2ccc(NC(=O)c3ccc(=O)[nH]c3)cc12,23%,12%,4,100% (active),inactive,inactive,inactive,inactive
O=S(=O)(c1cc2ccccc2s1)N(CCC(O)(C(F)(F)F)C(F)(F)F)Cc1cccc(O)c1,99% (active),-1%,0,100% (active),inactive,inactive,inactive,inactive
